Assay [1] can be described thus: Drug repurposing screens with cells derived from glioblastoma tumor samples (AID 1345199). Further: nearly all actives have a fitted effect of over 40% in size. The settings on record: GBM patient neurospheres viability, ATP luminescence, 48 h. The procedure, abridged: (§1)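 Primary testing used CD133+ neurospheres from four GBM patients, seven concentrations, 48 h exposure and ATP-based viability; confirmation added three slower-growing patient lines.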

A further assay relates to astro (control astrocytes). The assay is described as above. The settings on record: viability, ATP luminescence, 48 h; series mostly up to 45.9 µM. The procedure, abridged: as §1
The mark [2] stands for this setting: at 45.9 µM (top of the series), tumour line B.
Where [3] appears, read: at 45.9 µM (top of the series), tumour line D.
[4] abbreviates: at 46 µM (top of the series), tumour line A.
Where [5] appears, read: at 46.1 µM (top of the series), tumour line C.
[6] abbreviates: at 20 µM (top of the series), tumour line C.
[7] abbreviates: at 21.2 µM (top of the series), tumour line B.
The mark [8] stands for this setting: at 21.2 µM (top of the series), tumour line D.
Where [9] appears, read: at 21.3 µM (top of the series), tumour line A.

Structures are written as SMILES. “And” between values parts separate entries of the source, which are not always exact repeats. Equal entries are not always repeated. Inconclusive results are not listed. More than one record can exist for a structure, and the calls need not agree. Unmarked numbers belong to inactive results. The source made the active and inactive calls. The call rests on the fitted dose curve; in most records, active means well fitted inhibition curve with a large enough effect; inconclusive means small, poorly fitted or top-dose-only effect; inactive means flat fitted curve, though single readings scatter.
On the % scale 0 is the no-effect control and ±100 the full control effect; potency means the concentration at half of the fitted maximal effect.

In the case of `O=C1C(O)=C(O)C(=O)C(O)=C1O`, the activity, negative = cell killing was -1.83% in assay [1] (setting [2]), -8.56% in assay [1] (setting [3]), -7.89% in assay [1] (setting [4]) and 12.8% in assay [1] (setting [5]). The Potency result in the assay on astro was “inactive”.

With `C#C[C@]1(O)CC[C@H]2[C@@H]3CCC4=Cc5oncc5C[C@]4(C)[C@H]3CC[C@@]21C`, the activity, negative = cell killing in assay [1] (setting [2]) is -5.62%; in assay [1] (setting [3]), -8.01%; in assay [1] (setting [4]) it was -25.3%; in assay [1] (setting [5]), -28.8%. Also, the Potency result in the assay on astro is “inactive”.

`CCCCCCCCCCCCSCCOCCO`: the activity, negative = cell killing in assay [1] (setting [2]) is -1.92%; in assay [1] (setting [3]), -19.1%; in assay [1] (setting [5]), 9.86%. Moreover, the Potency in assay [1] (tumour line A) was 35.5 µM (active). The Potency entry in the assay on astro was “inactive”.

For `CC(=O)Nc1ccc(OC(=O)c2ccccc2OC(C)=O)cc1`, the activity, negative = cell killing is -12.4% in assay [1] (setting [2]), -13.4% in assay [1] (setting [3]), -15.3% in assay [1] (setting [4]) and -16.9% in assay [1] (setting [5]). The Potency entry with astro was “inactive”.

Consider `CC(=O)Nc1ccc(OCC(O)CNC(C)C)cc1` (stereo not given), for which the activity, negative = cell killing is -1.74% in assay [1] (setting [2]), -7.95% in assay [1] (setting [3]), -46.4% in assay [1] (setting [4]) and -12.1% in assay [1] (setting [5]). For the same compound, the Potency entry in the assay with astro was “inactive”.

On to `O=C(O)CCC(=O)Nc1ccc(S(=O)(=O)Nc2nccs2)cc1`, for which the activity, negative = cell killing was -5.75% in assay [1] (setting [6]), 2.8% in assay [1] (setting [7]), -10.2% in assay [1] (setting [8]) and -13.6% in assay [1] (setting [9]). In the assay on astro, the Potency entry is “inactive”.

For the compound `CCN(CC)CCOC(=O)C(Cc1cccc2ccccc12)CC1CCCO1` (stereo not given), the figures for the activity, negative = cell killing in assay [1] (setting [6]), in assay [1] (setting [7]) and in assay [1] (setting [8]) were 6.25%, -13.3% and -13.7%, respectively. In addition, the Potency in assay [1] (tumour line A) is 11.2 µM (active). Further, the Potency entry with astro is “inactive”.

`CC(=O)Oc1ccc(C)cc1`: the activity, negative = cell killing in assay [1] (setting [2]) was -11.7%; in assay [1] (setting [3]), -7.35%; in assay [1] (setting [4]) it was -28.8%; in assay [1] (setting [5]), -10.6%. Moreover, the Potency result in the assay on astro was “inactive”.

For the compound `CC(=O)N[C@@H](CCC(=O)O)C(=O)O`, the activity, negative = cell killing in assay [1] (setting [2]) was 2.35%; in assay [1] (setting [3]), -7.45%; in assay [1] (setting [4]) it was -9.15%; in assay [1] (setting [5]), -3.96%. For the same compound, the Potency entry in the assay with astro is “inactive”.

Regarding `CC(C)(C)NCC(O)COc1cccc2c1C[C@H](O)[C@H](O)C2` (stereo not given in full), the activity, negative = cell killing is -4.25% in assay [1] (setting [6]), -2.25% in assay [1] (setting [7]), -3.22% in assay [1] (setting [8]) and -16.2% in assay [1] (setting [9]). Besides, the Potency entry with astro was “inactive”.

`CC1CCc2c(N3CCC(O)CC3)c(F)cc3c(=O)c(C(=O)O)cn1c23` (stereo not given): the activity, negative = cell killing in assay [1] (setting [2]) is 9.87%; in assay [1] (setting [3]) it was -25.4%; in assay [1] (setting [4]), -14.1%; in assay [1] (setting [5]), -16%. Moreover, in the assay on astro, the Potency entry is “inactive”.

Consider `CCN1CCCC(OC(=O)C(c2ccccc2)c2ccccc2)C1` (stereo not given), for which the activity, negative = cell killing is -5.6% in assay [1] (setting [6]), -12.3% in assay [1] (setting [7]) and -10.7% in assay [1] (setting [8]). The Potency in assay [1] (tumour line A) is 8.91 µM (active). Moreover, in the assay on astro, the Potency result is “inactive”.

Regarding `CCc1nn(CCCN2CCN(c3cccc(Cl)c3)CC2)c(=O)n1CCOc1ccccc1`, the figures for the activity, negative = cell killing in assay [1] (setting [2]) and in assay [1] (setting [5]) were -29% and -17.6%, respectively. Besides, the Potency in assay [1] (tumour line A) was 7.94 µM (active) and 10 µM (active); in assay [1] (tumour line D), 15.8 µM (active) and 11.2 µM (active); with astro, 35.5 µM (active) and 25.1 µM (active).

For `Cc1ncc(CO)c(C=O)c1O`, the activity, negative = cell killing is 6.81% in assay [1] (setting [2]), -6.02% in assay [1] (setting [3]), -26.4% in assay [1] (setting [4]) and 7.46% in assay [1] (setting [5]). Moreover, the Potency result in the assay with astro is “inactive”.

As to `Nc1nc(N)c(-c2ccccc2)s1`, the activity, negative = cell killing is -11% in assay [1] (setting [2]), 8.98% in assay [1] (setting [3]), -29.6% in assay [1] (setting [4]) and -25.4% in assay [1] (setting [5]). For the same compound, the Potency entry in the assay on astro was “inactive”.

Regarding `O=C(O)P(=O)(O)O`, the activity, negative = cell killing in assay [1] (setting [2]) is -0.165%; in assay [1] (setting [3]) it was -25%; in assay [1] (setting [4]), -23.7%; in assay [1] (setting [5]), 21.2%. In addition, the Potency entry in the assay with astro was “inactive”.

With `NS(=O)(=O)c1cc2c(cc1Cl)NC(CC1CCCC1)NS2(=O)=O` (stereo not given), the activity, negative = cell killing is -10.8% in assay [1] (setting [6]), -9.27% in assay [1] (setting [7]), -11% in assay [1] (setting [8]) and -13.5% in assay [1] (setting [9]). Moreover, in the assay on astro, the Potency result was “inactive”.

As for `CC(O)Cn1cnc2c1c(=O)n(C)c(=O)n2C` (stereo not given), the activity, negative = cell killing in assay [1] (setting [6]) is 7.77%; in assay [1] (setting [7]), -9.45%; in assay [1] (setting [8]), -12.1%; in assay [1] (setting [9]), -14.4%. Moreover, the Potency result in the assay on astro is “inactive”.

Consider `CC(=O)NO`, for which the activity, negative = cell killing was -7.52% in assay [1] (setting [2]), -5.2% in assay [1] (setting [3]), -11.7% in assay [1] (setting [4]) and 11.5% in assay [1] (setting [5]). In the assay with astro, the Potency result was “inactive”.

Regarding `OC1C(O)C(O)C(O)C(O)C1O` (stereo not given), the activity, negative = cell killing in assay [1] (setting [2]) was -13.8%; in assay [1] (setting [3]), -13.1%; in assay [1] (setting [4]), -17.2%; in assay [1] (setting [5]), -1.34%. The Potency result with astro was “inactive”.

For `CCCCNc1ccc(C(=O)OCCOCCOCCOCCOCCOCCOCCOCCOCCOC)cc1`, the activity, negative = cell killing in assay [1] (setting [6]) is 19.8%; in assay [1] (setting [7]), -6.92%; in assay [1] (setting [8]), -6.38%; in assay [1] (setting [9]), -27%. Moreover, the Potency entry with astro is “inactive”.

As for `CC(C)[C@@H]1CC[C@@H](C)CC1=O`, the activity, negative = cell killing in assay [1] (setting [2]) is -6.28%; in assay [1] (setting [3]), -8.45%; in assay [1] (setting [4]), -24.9%; in assay [1] (setting [5]), -8.42%. Besides, the Potency entry in the assay with astro is “inactive”.

With `CC(=O)NC(=O)c1ccccc1O`, the activity, negative = cell killing is -6.43% in assay [1] (setting [2]), -8.37% in assay [1] (setting [3]), -24.9% in assay [1] (setting [4]) and -17.7% in assay [1] (setting [5]). For the same compound, the Potency result with astro was “inactive”.

The values are drawn from PubChem BioAssay (NCATS).
